IL1B secr inh – inflammasome signaling inhibition, IL-1 beta readout; 360,000 tested, 4.7% active; activity change, % at 57.5 µM; AID 743279; THP-1 LPS/ATP IL-1B secretion, AlphaLISA, 16 h; stronger effect = lower value; in the data active means activity change below about -50%; inconclusive means mostly about -30% to -49%
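THP-1 cells pretreated 1 hr with compounds (up to 57.5 uM final), then stimulated with LPS (250 ng/mL final) plus ATP (1.25 mM final); secreted IL-1B measured by AlphaLISA after 16 hr, decreased signal indicating inhibition.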
TDP1 cell noCPT – qHTS for Inhibitors of human tyrosyl-DNA phosphodiesterase 1 (TDP1): qHTS in cells in absence of CPT; Potency, µM (highest dose often 46.2 µM), actives largely listed as inhibitors; DT40 Tdp1-/- hTDP1 cells, no CPT, ATP luminescence, 48 h; 420,000 tested, 15% active; AID 686978, 2013; further: nearly all actives have a fitted effect of over 55% in size
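Camptothecin absent (DMSO only). Human TDP1-complemented DT40 knockout cells, 400 cells/well, 37 °C for minimum 48 hr; ATP measured via CellTiter-Glo, 30 min dark incubation, luminescence.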
HT1080NT lethal – kills 2HG-producing HT-1080-NT fibrosarcoma cells; HT-1080-NT fibrosarcoma viability, CellTiter-Glo ATP luminescence, 48 h; Potency, µM (series often up to 46.1 µM), usual class: cytotoxic; 360,000 tested, 1.6% active;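 further: NT is the 2HG producing partner of a matched IDH1 knockdown line; nearly all actives have a fitted effect of over 55% in size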
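Viability of the 2HG-overproducing fibrosarcoma line after 48 hours of compound exposure at 37 degrees C was determined by luminescence with CellTiter-Glo, and concentration-effect curves were then fitted and categorized.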
ELG1 DNA repair – ELG1-dependent DNA repair inhibition; HEK293T ELG1-luciferase reporter, luminescence, 16 h; DNA damage induced by 5-fluorouridine; Potency, µM (series often up to 46.1 µM), usual class: inhibitors; 330,000 tested, 2.3% active; further: nearly all actives have a fitted effect of over 55% in size
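DMSO vehicle served as the neutral condition. Each well held 2,000 cells given 5-fluorouridine plus compound; after 16 hr at 37 °C/5% CO2, ONE-Glo was added and luciferase measured 30 min later.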
TDP1 cell CPT – DT40-hTDP1 cell growth loss with CPT | 420,000 tested, 12% active | chicken DT40 Tdp1-/-;hTDP1 cells + 20 nM CPT, ATP luminescence, 48 h | Potency, µM (titrated, usually from 46.2 µM), usual class: inhibitors; further: nearly all actives have a fitted effect of over 55% in size
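Chicken DT40 Tdp1-/- cells stably complemented with human TDP1 were seeded at 400 cells/well in medium containing 20 nM camptothecin, exposed to pin-transferred compounds, and grown at 37 °C for at least 48 hr. Viability was read as ATP luminescence.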
HT1080 IDH1KD tx – kills HT-1080 cells with IDH1 knockdown; HT-1080 IDH1 knockdown viability, ATP luminescence, 48 h; Potency, µM (titrated, usually from 46.1 µM), actives largely listed as cytotoxic; 360,000 tested, 2% active; AID 686971
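After a 2 h attachment period, IDH1KD HT-1080 cells took pin-transferred compound for 48 h at 37 °C; ATP-based luminescence after 10 min room-temperature reagent incubation reported viability.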
A number is an active result; [ ] = remark or other dose. The list is not random: actives were taken first. Their share in the collection is about 19%. Unless noted, the call rests on the fitted dose curve; in most records, active means well fitted curve in the direction sought with a large enough effect; inconclusive means small, poorly fitted or top-dose-only effect, or another doubt; inactive means no such curve, though single readings can be large; an effect the other way counts as inactive or inconclusive.

Screening CCOC(=O)c1sc(NC(=O)/C=C/c2cnn(CC)c2C)c(C(=O)OCC)c1C returned IL1B secr inh inconclusive, TDP1 cell noCPT 20.6µM, HT1080NT lethal inactive, ELG1 DNA repair inconclusive, TDP1 cell CPT inconclusive and HT1080 IDH1KD tx inactive.
Screening CCOCCCNC(=O)c1cc2c(=O)n(CC)c3ccccc3c2s1 returned IL1B secr inh inactive, TDP1 cell noCPT inconclusive, HT1080NT lethal inconclusive, ELG1 DNA repair inactive, TDP1 cell CPT inconclusive and HT1080 IDH1KD tx inactive.
Screening COC(C(=O)NC1CCCCCCC1)c1ccccc1 (stereo unspecified) returned IL1B secr inh inactive, TDP1 cell noCPT inactive, HT1080NT lethal inactive, ELG1 DNA repair inactive, TDP1 cell CPT inactive and HT1080 IDH1KD tx inactive.
`COc1ccc(Nc2ccnc(Nc3ccc(OC)cc3)n2)cc1` gave IL1B secr inh -99.1, TDP1 cell noCPT 2.59µM, HT1080NT lethal 23.1µM, ELG1 DNA repair inconclusive, TDP1 cell CPT 2.59µM and HT1080 IDH1KD tx 20.6µM.
For Cc1cc(C)n(C(C)CNS(=O)(=O)c2ccc(Cl)cc2)n1 (stereo unspecified) the results were IL1B secr inh inactive, TDP1 cell noCPT inactive, HT1080NT lethal inactive, ELG1 DNA repair inactive, TDP1 cell CPT inactive and HT1080 IDH1KD tx inactive.
`Cc1c(C(=O)N2CCOCC2)sc(NC(=O)Cc2ccccc2)c1C#N` gave IL1B secr inh inactive, TDP1 cell noCPT inactive, HT1080NT lethal inactive, ELG1 DNA repair inactive, TDP1 cell CPT inactive and HT1080 IDH1KD tx inactive.
For Cn1cc(C(=O)c2cccc(Cl)c2)cc1/C=N\O the results were IL1B secr inh -64, TDP1 cell noCPT inactive, HT1080NT lethal inactive, ELG1 DNA repair inactive, TDP1 cell CPT inactive and HT1080 IDH1KD tx inactive.
For CCC(=O)N1CCN(c2ccc(NC(=O)COc3ccc(CC)cc3)cc2)CC1 the results were IL1B secr inh inactive, TDP1 cell noCPT 21µM, HT1080NT lethal inactive, ELG1 DNA repair inactive, TDP1 cell CPT inactive and HT1080 IDH1KD tx inactive.
For CCCCNC(=O)c1c(CSc2ccc(Cl)cc2)noc1C(=O)NCc1ccccc1 the results were IL1B secr inh inactive, TDP1 cell noCPT inconclusive, HT1080NT lethal inactive, TDP1 cell CPT 18µM and HT1080 IDH1KD tx inactive.
CCOC(=O)N(C)C[C@@H]1OCc2cnnn2CCCC(=O)N([C@H](C)CO)C[C@@H]1C was read as IL1B secr inh inactive, TDP1 cell noCPT inactive, HT1080NT lethal inactive, TDP1 cell CPT inactive and HT1080 IDH1KD tx inactive.
`COc1ccccc1-n1cnc2cc(NCc3ccco3)ccc21` gave IL1B secr inh inactive, TDP1 cell noCPT 1.3µM, HT1080NT lethal 5.2µM, ELG1 DNA repair inconclusive, TDP1 cell CPT 1.5µM and HT1080 IDH1KD tx inconclusive.
Screening O=C(O)c1ccc(-n2nc(C(F)(F)F)c3c2CCCC3)cc1 returned IL1B secr inh inconclusive, TDP1 cell noCPT inactive, HT1080NT lethal inactive, ELG1 DNA repair inactive, TDP1 cell CPT inactive and HT1080 IDH1KD tx inactive.
For CC(=O)OC1CC(C)(C)N(OC(=O)c2ccccc2)C(C)(C)C1 the results were IL1B secr inh inactive, TDP1 cell noCPT 20.6µM, HT1080NT lethal inactive, ELG1 DNA repair inactive, TDP1 cell CPT inconclusive and HT1080 IDH1KD tx inactive.
Screening COC(=O)C1=CN(c2ccc3c(c2)OCO3)C(N)=C(C#N)C1c1ccccc1 (stereo unspecified) returned IL1B secr inh inactive, TDP1 cell noCPT 5.8µM, HT1080NT lethal 18µM, TDP1 cell CPT 5.2µM and HT1080 IDH1KD tx 12µM.
Screening O=C(NC(=S)Nc1nc(-c2ccccc2)cs1)c1ccco1 returned IL1B secr inh inactive, TDP1 cell noCPT inactive, HT1080NT lethal inactive, ELG1 DNA repair inactive, TDP1 cell CPT inconclusive and HT1080 IDH1KD tx inactive.
Screening C/C(N)=C(/C#N)C(=O)COC(=O)CNC(=O)c1ccc(Cl)cc1Cl returned IL1B secr inh inactive, TDP1 cell noCPT inactive, HT1080NT lethal inactive, ELG1 DNA repair inactive, TDP1 cell CPT inactive and HT1080 IDH1KD tx inactive.
Screening Cc1ccc2[nH]nc(C(=O)N3CCOc4ccc(CN5CCc6sccc6C5)cc4C3)c2c1 returned TDP1 cell noCPT inconclusive and TDP1 cell CPT inactive[9.04 µM].
CCOc1ccc2nc(N(Cc3cccnc3)C(=O)c3ccc4c(c3)OCCO4)sc2c1 was read as TDP1 cell noCPT 21µM and TDP1 cell CPT inconclusive.
CN1/C(=C\C(=O)CSc2nncn2C)C(C)(C)c2ccccc21 was read as IL1B secr inh inactive, TDP1 cell noCPT inactive, HT1080NT lethal inactive, ELG1 DNA repair inactive, TDP1 cell CPT inactive and HT1080 IDH1KD tx inactive.
Screening COC(=O)c1cn(C(=O)c2ccc(OC)cc2)c2ccccc12 returned IL1B secr inh inactive, TDP1 cell noCPT 4.6µM, HT1080NT lethal inconclusive, ELG1 DNA repair inactive, TDP1 cell CPT 8.2µM and HT1080 IDH1KD tx 4.6µM.
For Cc1cc(C)c(NC(=O)Cn2nc(-c3ccncc3)ccc2=O)c(C)c1 the results were TDP1 cell noCPT inconclusive and TDP1 cell CPT inactive.
CC(=O)C1=C(O)C(=O)N(Cc2ccco2)C1c1ccc(F)cc1 (stereo unspecified) was read as IL1B secr inh inactive, TDP1 cell noCPT inactive, HT1080NT lethal inactive, ELG1 DNA repair inactive, TDP1 cell CPT inactive and HT1080 IDH1KD tx inactive.
CCOc1ccc(N(CC)S(=O)(=O)N2CCCC(C(=O)Nc3ccc(OC)c(Cl)c3)C2)cc1 (stereo unspecified) was read as TDP1 cell noCPT 23µM and TDP1 cell CPT 16µM.
`O=C(COc1ccc(Br)cc1)NCCNC(=O)c1ccncc1` gave IL1B secr inh inactive, TDP1 cell noCPT inactive, HT1080NT lethal inactive, ELG1 DNA repair inactive, TDP1 cell CPT inactive and HT1080 IDH1KD tx inactive.
Screening CS(=O)(=O)N1CCC[C@@]2(CCN(Cc3ccccc3)C2)C1 returned TDP1 cell noCPT inactive and TDP1 cell CPT inactive.
Screening CC(C)CCNC(=O)c1onc(CSc2ccccc2)c1C(=O)NCCC(C)C returned IL1B secr inh inactive, TDP1 cell noCPT inconclusive, HT1080NT lethal inactive, TDP1 cell CPT 23µM and HT1080 IDH1KD tx inactive.
CN(Cc1ccco1)c1cc(-c2cccc(NS(C)(=O)=O)c2)ncn1 was read as TDP1 cell noCPT inactive and TDP1 cell CPT inactive.
For CCC(=O)Nc1nnc(SCC(=O)Nc2ccc3c(c2)OCO3)s1 the results were IL1B secr inh inactive, TDP1 cell noCPT inconclusive, HT1080NT lethal inactive, ELG1 DNA repair inactive, TDP1 cell CPT inconclusive and HT1080 IDH1KD tx inactive.
`O=C(C[n+]1ccccc1)N/N=C/c1ccccc1C(F)(F)F` gave IL1B secr inh inactive, TDP1 cell noCPT inactive, HT1080NT lethal inactive, ELG1 DNA repair inactive, TDP1 cell CPT inactive and HT1080 IDH1KD tx inactive.

Screening data deposited in PubChem BioAssay by National Center for Advancing Translational Sciences (NCATS).
